# According to PubChem BioAssay (NCATS):
# Records with an inconclusive call do not appear. Entries that show only a call come without a potency. Active and inactive are the calls of the source. Calls follow the shape of the dose curve; as a rule, active = well fitted inhibition curve with a large enough effect; inconclusive = small, poorly fitted or top-dose-only effect; inactive = no such curve, though single readings can be large or run the other way.
# Test: Primary qHTS for inhibitors of nuclear receptor binding SET domain protein 2 (NSD2) in an RCH-ACV wild type WT cells (2C) (AID 1645877); also: nearly all actives have a fitted effect of over 70% in size
# Conditions: RCH-ACV (leukaemia line) NSD2 WT (2C) viability, CellTiter-Glo, 72 h; series mostly up to 44.9 µM
# Potency is read from the fitted curve at half-maximal effect.
row,SMILES,Potency
1,Cc1cccc(C)c1NC(=O)CN1CCCCCC1,inactive
2,COC(=O)C(c1ccccc1Cl)N1CCc2sccc2C1 (stereo not given),inactive
3,CN1CCN(c2cc3c(cc2F)c(=O)c(C(=O)O)cn3-c2ccc(F)cc2)CC1,7.5 µM (active)
4,Oc1c(Cl)cc(Cl)c(Cl)c1Cc1c(O)c(Cl)cc(Cl)c1Cl,5.96 µM (active)
5,CCO[C@@H]1O[C@H](C(COCc2ccccc2)OCc2ccccc2)[C@H](OCc2ccccc2)[C@H]1O (stereo not given in full),21.1 µM (active)
6,O=C(NCCc1c[nH]c2ccccc12)c1cccnc1,inactive
7,Nc1ccc(S(=O)(=O)NCc2ccccc2)cc1,inactive
8,CCCCCCCCCCCCCC[N+](C)(C)Cc1ccccc1,0.237 µM (active)
9,CC(C)Cn1cnc2c1c(=O)n(C)c(=O)n2C,inactive
10,O=C(O)CCNC(=O)c1ccccc1,inactive
11,COc1cc(C)nc(-n2nc(C)cc2OC)n1,inactive
12,C[C@H]1O[C@@H](O[C@H]2CC[C@@]3(C)[C@H](CC[C@@H]4[C@@H]3C[C@@H](O)[C@]3(C)[C@@H](C5=CC(=O)OC5)CC[C@]43O)C2)C[C@H](O)[C@@H]1O[C@H]1C[C@H](O)[C@H](O[C@H]2C[C@H](O)[C@H](O[C@@H]3O[C@H](CO)[C@@H](O)[C@H](O)[C@H]3O)[C@@H](C)O2)[C@@H](C)O1,0.0944 µM (active)
13,Nc1ccc(S(=O)(=O)Nc2cnc3ccccc3n2)cc1,inactive
14,O=[N+]([O-])c1cccc(S(=O)(=O)NCCNS(=O)(=O)c2cccc([N+](=O)[O-])c2)c1,inactive
15,OC[C@H]1O[C@@H]2O[C@H]3[C@H](O)[C@@H](O)[C@@H](O[C@H]4[C@H](O)[C@@H](O)[C@@H](O[C@H]5[C@H](O)[C@@H](O)[C@@H](O[C@H]6[C@H](O)[C@@H](O)[C@@H](O[C@H]7[C@H](O)[C@@H](O)[C@@H](O[C@H]8[C@H](O)[C@@H](O)[C@@H](O[C@H]1[C@H](O)[C@H]2O)O[C@@H]8CO)O[C@@H]7CO)O[C@@H]6CO)O[C@@H]5CO)O[C@@H]4CO)O[C@@H]3CO,inactive
